# From PubChem
# NPC1 prom act – NPC1 promoter activation; AID 485313; 320,000 tested, 2.4% active; Huh7 NPC1 promoter luciferase reporter, 24 h; Potency, µM (doses to about 9.22 µM), inactives show at the top dose activation, actives largely listed as activators; note: % of control where 0% means no effect; nearly all actives have a fitted effect of over 60% in size
#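 NPC1 promoter–luciferase Huh7 cells; 24 h compound; luminescence.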
# ELG1 genotoxic – genotoxicity induction in ELG1-luciferase HEK293T cells; Potency, µM (highest dose often 46 µM), inactives show at the highest dose activity change, positive = activation, hits mostly activators; HEK293T ELG1-luciferase reporter, luminescence, 16 h; 330,000 tested, 1.3% active; note: % of control where 0% means no effect; nearly all actives have a fitted effect of over 60% in size
#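 Genotoxicity was scored as increased ELG1-luciferase reporter signal, measured by ONE-Glo luminescence (30 min, room temperature). Compound or vehicle exposure of the HEK293T reporter cells lasted 16 hr at 37°C.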
# FLuc counter – inhibits or activates purified firefly luciferase, miR-21 counter-screen; P08659; purified FLuc, Km substrates, luminescence inhibition; Potency, µM (series often up to 57.5 µM), for the others: top-dose activity change, negative = inhibition, usual class: inhibitors; 360,000 tested, 6.9% active; AID 588342;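 note: plate controls were vehicle for no effect and reference inhibitor for full effect; nearly all actives have a fitted effect of over 55% in size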
# Target sequence (P08659 whole entry, looked up): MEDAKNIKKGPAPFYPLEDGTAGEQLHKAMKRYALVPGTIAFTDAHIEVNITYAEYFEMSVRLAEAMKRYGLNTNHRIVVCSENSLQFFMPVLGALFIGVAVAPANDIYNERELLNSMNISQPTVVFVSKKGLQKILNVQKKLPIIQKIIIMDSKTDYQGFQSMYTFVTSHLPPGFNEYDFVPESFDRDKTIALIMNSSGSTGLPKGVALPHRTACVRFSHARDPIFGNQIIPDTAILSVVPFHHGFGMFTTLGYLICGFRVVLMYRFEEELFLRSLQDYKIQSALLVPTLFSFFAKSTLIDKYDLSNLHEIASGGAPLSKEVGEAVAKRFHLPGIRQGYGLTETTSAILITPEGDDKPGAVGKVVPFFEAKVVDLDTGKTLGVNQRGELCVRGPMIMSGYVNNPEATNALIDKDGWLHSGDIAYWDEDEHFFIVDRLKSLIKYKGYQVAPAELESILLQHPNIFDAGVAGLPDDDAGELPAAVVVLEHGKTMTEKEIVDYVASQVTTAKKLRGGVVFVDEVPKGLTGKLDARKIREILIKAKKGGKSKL
#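 Biochemical qHTS of compounds, final roughly 60 µM downward over six points, against 10 nM purified firefly luciferase using Km concentrations of substrates (10 uM D-luciferin, 10 uM ATP) in Tris acetate pH 7.5 buffer; luminescence output.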
# SMN2 splice enh – SMN2 splice variant enhancement; HEK293 SMN2-luciferase splicing reporter, luminescence, 30-36 h; Potency, µM (series often up to 46.1 µM), for the others: at the top dose activity change, positive = activation, hits mostly activators; 210,000 tested, 2.8% active; AID 1458; note: % of control where 0% means no effect; nearly all actives have a fitted effect of over 55% in size
#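 qHTS luciferase splicing reporter: luminescence rises when SMN2 exon 7 is included in transfected HEK293 cells. Compound exposure lasted 30-36 h at 37C, with 4.5 mM final sodium butyrate as control, followed by a ONE-Glo read.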
# ELG1 repair inh – ELG1-dependent DNA repair inhibition | Potency, µM (highest dose often 46.1 µM), for the others: top-dose activity change, negative = inhibition, most hits filed as inhibitors | 330,000 tested, 2.3% active | HEK293T ELG1-luciferase reporter, luminescence, 16 h; DNA damage induced by 5-fluorouridine; note: % is set by controls: 0 for no effect and ±100 for the full control effect; nearly all actives have a fitted effect of over 55% in size
#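 DMSO vehicle served as the neutral condition. Each well held 2,000 cells given 5-fluorouridine plus compound; after 16 hr at 37 °C/5% CO2, ONE-Glo was added and luciferase measured 30 min later.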
# Rab9 prom act – activators of Rab9 promoter | Huh7 Rab9 promoter-luciferase reporter, luminescence, 24 h | Potency, µM (series often up to 9.22 µM), for the others: at the highest dose activation, negative = inhibition, usual class: activators | 320,000 tested, 2.8% active; note: % of control where 0% means no effect; nearly all actives have a fitted effect of over 60% in size
#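 Steps: seed 1500 Huh7 Rab9-luc cells per well, rest 2 h at 37 °C; add compound in DMSO; incubate 24 h; add luciferase reagent, 10 min ambient; read luminescence.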
# * = called active by the depositor; ? = inconclusive; · = no result given. Only some compounds are listed: those with a hit (about 9.3% of all), similar ones and a draw of the others. Calls come from the whole dose curve; as a rule, active = well fitted curve in the direction sought with a large enough effect; inconclusive = small, poorly fitted or top-dose-only effect, or another doubt; inactive = no such curve, though single readings can be large; an effect the other way counts as inactive or inconclusive. Potency is the fitted concentration of half-maximal effect.
SMILES,NPC1 prom act,ELG1 genotoxic,FLuc counter,SMN2 splice enh,ELG1 repair inh,Rab9 prom act
Cc1cc2nc(/C(C#N)=C\c3ccc(-c4ccccc4C(=O)O)o3)[nH]c2cc1C,18%,3%,1.5µM*,·,6%,5%
O=C(CCS(=O)(=O)Cc1ccccc1)NCc1ccco1,1%,-6%,2%,-2%,5%,-3%
CC(=O)CCSc1nnc(-c2cccc(S(=O)(=O)N3CCOCC3)c2)o1,2%,1%,5%,·,-5%,2%
Cc1cccnc1NC(=S)NCCc1ccccc1,24%,?,17µM*,?,?,?
Oc1cccc(NC(=S)N=Nc2c(O)[nH]c3ccccc23)c1,16%,?,19µM*,·,?,22%
CCOC(=O)c1c(C)[nH]c(C)c1C(=O)CSc1nc2ccccc2c(=O)n1-c1ccccc1C,-3%,-7%,?,-11%,23µM*,-6%
CCOC(=O)C1=C(O)/C(=C\c2sccc2C)N=C1C,-3%,-3%,?,4%,-4%,-5%
O=C(COC(=O)CCSc1ccccc1)NCc1ccc(F)cc1,1%,0%,1%,-14%,4%,-5%
C/C=C/CSc1nc2c(c(=O)[nH]c(=O)n2C)n1Cc1ccc(C)cc1,0%,21µM*,2%,-3%,1%,0%
COCCCNc1nc2nonc2nc1NCCSC,1%,-4%,1%,·,23µM*,-5%
Cc1ccc2nc(NC(=O)c3cc(=O)c4cc(Cl)ccc4o3)sc2c1,·,·,?,-2%,·,·
N#CCCN(C(=O)CSc1ncccn1)c1ccc2c(c1)OCCO2,2%,-2%,3%,·,1%,-4%
COCCOc1cc(N2C(=O)CSCC2=O)c(Cl)cc1Cl,2%,1%,-1%,4%,9%,-2%
O=C(CSc1nnnn1-c1ccccc1)c1ccco1,?,?,17µM*,10%,?,?
COc1ccc(C(=O)N/N=C(/C)c2cccc(NC(=O)c3ccncc3)c2)cc1OC,2%,-4%,?,·,?,-2%
COc1cccc(NC(=O)COC(=O)c2ccco2)c1,1%,0%,?,-7%,5%,2%
COc1ccc(NC(=O)CSc2n[nH]c(-c3ccccc3)n2)cc1S(N)(=O)=O,-5%,2%,12µM*,·,24%,2%
CCCCNc1nc(Nc2ccc(C)c(Cl)c2)c2cnn(C)c2n1,-3%,-5%,0%,·,18µM*,-5%
Cc1cc(C(=O)Nc2ccccc2C(=O)O)c(C)o1,-2%,3%,24µM*,·,-6%,1%
CN(C)C(=O)c1cc(C(=O)c2ccccc2C(F)(F)F)c[nH]1,-8%,-5%,-4%,-66%,6.5µM*,-6%
Cc1ccccc1N=Cc1c(O)n(-c2nccs2)c(=O)c2ccccc12,-5%,-5%,?,-3%,21µM*,-6%
CC[n+]1ccc(/C=C2\Sc3ccccc3N2CCCS(=O)(=O)[O-])c2ccccc21,-2%,1%,-14%,4%,-8%,2%
Cc1ccccc1-c1nc(-c2ccc(NC(=O)c3cccs3)cc2)no1,?,2%,13µM*,-8%,?,4µM*
COc1ccc(N2CCN(C(=O)CCCN3C(=O)c4cccc5cccc(c45)C3=O)CC2)cc1,0%,-13%,-4%,-18%,10µM*,4%
COc1ccc(S(=O)(=O)Nc2cccc(C)n2)c2ccccc12,1%,-2%,6%,5%,-3%,-2%
SMILES,NPC1 prom act,ELG1 genotoxic,FLuc counter,SMN2 splice enh,ELG1 repair inh,Rab9 prom act
O=C(CN1C(=O)c2ccccc2S1(=O)=O)N1CCCCC1,?,16µM*,2%,·,?,2.5µM*
CC1CCC(NC(=O)Nc2cccs2)CC1 (stereo unspecified),3%,?,15µM*,18%,?,?
COc1ccc(NC(=O)CSc2nnc(-c3ccoc3C)n2CC2CCCO2)cc1 (stereo unspecified),0%,0%,-1%,-4%,-1%,8%
O=C(c1ccco1)N1CCN(C(=O)c2cn(-c3ccccc3)nc2-c2ccccc2)CC1,14%,6%,6µM*,·,?,3%
Cc1ccc(C#N)c(SCc2nnc(-c3ccc(Cl)cc3)o2)n1,-2%,?,0.43µM*,-82%,?,1%
COc1ccccc1NC(=O)Nc1ccncc1,-3%,-13%,4%,-34%,-5%,-2%
Cc1ccc(C(=O)Nc2cnc3ccccn3c2=O)cc1,2.2µM*,4.6µM*,17µM*,11µM*,?,1.6µM*
COc1cccc2sc(Nc3nnc(-c4cccs4)o3)nc12,4µM*,?,4.8µM*,14µM*,?,1µM*
Cc1cc(NC(=S)Nc2ccc(C)c(Cl)c2)n[nH]1,?,?,17µM*,18µM*,?,?
COCCn1c(C)cc(C(=O)COC(=O)c2ccc(S(=O)(=O)N(C)C)cc2)c1C,·,4%,·,·,8%,·
Cc1ccc(-c2noc(CCC(=O)N3CCN(c4cc(C)ccc4C)CC3)n2)cc1,·,1%,·,·,10%,·
COc1ccc(-c2noc(-c3ccc(NC4CCCCC4)c([N+](=O)[O-])c3)n2)cc1,·,·,0%,·,·,·
CC(NC(=O)CN(c1ccc(F)cc1)S(C)(=O)=O)c1ccccc1 (stereo unspecified),1%,-5%,-4%,·,0%,7%
Cn1c(NN)nc2sc3c(c2c1=O)CC(C)(C)OC3,2%,0%,-18%,-15%,-5%,1%
Cc1cc(OCc2ccc(C(=O)n3cccn3)o2)ccc1Cl,?,?,?,11µM*,?,?
CCOc1ccc(-c2nc(CSc3nnc(N)s3)cs2)cc1,?,5µM*,1.9µM*,?,?,?
CCOc1ccc(NC(=O)CCc2nnc3ccc(N4CCN(C)CC4)nn23)cc1,-5%,2%,1%,·,?,2%
CCOC(=O)c1ccc(NC2SC(=O)N(Cc3cccc(C(=O)O)c3)C2=O)cc1 (stereo unspecified),·,·,24µM*,?,·,·
